# Shown is part of a subset that was picked to be rich in hits.
# TTR transcr act: activators of transthyretin transcription | SH-SY5Y TTR promoter Gaussia luciferase, luminescence; 100% = recombinant luciferase protein wells | activation, % at 16.7 µM | 92,000 compounds, 1.3% hits | AID 1117267;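 active = activation above the mean of all tested compounds plus 3 SD, cut at about 9.5% in these data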;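 also: cells exposed to compounds for one day before reading; 0% = median of all test compound wells on the plate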
# Starred values were filed as active, the others as inactive.
SMILES,TTR transcr act
Cc1ccc(N=C2SC(C(=O)Nc3ccc(OC(F)(F)F)cc3)C(N)=C2C(=O)Nc2c(C)cc(C)cc2C)cc1 (stereo not given),9.8*
COc1ccccc1NC(=O)OC1CC2CC1[C@H]1CCCCN1[C@H]2C (stereo not given in full),1
C[C@@H]1CCN(C2CC2)S(=O)(=O)c2c(cccc2N2CCC[C@@H]2CO)O1,-2
CCOC(=O)c1c(C)[nH]c(C)c1C(=O)COC(=O)c1c(OC)cccc1OC,-1
COc1ccc(N2CCN(CCCNC(=O)Cn3c(=O)c4cccn4c4c(C)ccnc43)CC2)cc1,2
CCCCCCC(=O)NC1CCCCN(Cc2ccccc2C)C1=O (stereo not given),0
CCCCCCC(=O)NC1CCCCN(Cc2ccc(C)cc2)C1=O (stereo not given),-1
CCOc1ccc(CCNC(=O)c2ccccn2)cc1OCC,0
Clc1ccccc1-c1nc(-c2ccncc2)no1,-1
CC(=O)c1c(C(C)=O)c(C)n(-c2cccc3cccnc23)c1C,-2
CC(C)N1CCCCC(NC(=O)c2ccc(-c3ccccc3)cc2)C1=O (stereo not given),-2
CN(C(=O)COC(=O)c1c[nH]c(=O)[nH]c1=O)C1CCCCC1,23*
Cc1nc(SCC(N)=O)[nH]c(=O)c1C,4
COc1ccc(NC(=O)Nc2ccc(OC)c(OC)c2)c([N+](=O)[O-])c1,2
CCOCCCNCC(=O)Nc1ccccc1N1CCOCC1,21*
O=C(OCC#CCSc1nnc(-c2ccccc2F)o1)c1ccc(F)cc1,-1
Cn1cnnc1SCC(=O)Nc1ccccc1,0
COC(=O)c1cc(COC(=O)c2cccnc2SC)oc1C,41*
CCCC(C)C(=O)NC1CCCCN(Cc2ccc(C)cc2)C1=O (stereo not given),-2
CCCS(=O)(=O)C/C(N)=N/OC(=O)c1ccc(Cl)cc1,-1
CN(C)NC(=S)Nc1cccc(Cl)c1,1
O=C(NCC(c1ccccc1)c1ccccc1)[C@H](Cc1c[nH]c2ccccc12)NC1(C(=O)NC2CCCCC2)CCC1,0
O=C(OCc1cn(Cc2ccccc2F)nn1)N1CCCC1,0
O=S1(=O)c2ccc(N3CCCC3)cc2Oc2ccccc2CN1Cc1cn(Cc2cccc(F)c2)nn1,0
C/C=C\C=C/C(=O)Nc1cccc(C2=NOC3(C2)C[C@@H](C(N)=O)N(C(=O)C2(C)CC2)C3)c1 (stereo not given in full),11*
SMILES,TTR transcr act
CC(C)N1CCc2c(-c3nc4ccccc4s3)csc2C1,-1
O=C(Nc1ccc(N2CCN(C(=O)c3ccc(Cl)cc3)CC2)cc1)c1ccc2c(c1)OCCO2,-6
COC(=O)[C@H]1C[C@@]2(CC=C(C)C)c3ccccc3N(C(=O)OC(C)(C)C)[C@H]2N1C(=O)OC(C)(C)C,-1
O=C(Nc1nc2ncccn2c1-c1ccc(C(F)(F)F)cc1)c1ccc(F)cc1,7
COc1ccc(S(=O)(=O)N(C)C[C@H]2Oc3ccc(NC(=O)C4CC4)cc3C(=O)N([C@H](C)CO)C[C@@H]2C)cc1,12*
CC(C)(CO)NC12CC3CC(CC(C3)C1)C2,-1
Cc1cc(C)n(CC(=O)Nc2ccccc2)n1,0
Cc1ccccc1NC(=O)/C(=C\c1cccs1)NC(=O)c1ccco1,2
O=C1CCCCC1Nc1ccc([N+](=O)[O-])cc1 (stereo not given),12*
CCn1c(COc2cccc(C)c2)nnc1SCC(=O)N1CCCC1,3
CCOC(=O)c1c(C)[nH]c(C)c1C(=O)COC(=O)c1ccc(O)cc1,-1
CCn1c(SCC(=O)Nc2ccc(N(C)C)cc2)nnc1-c1cccc(C)c1,28*
COc1ccc2[nH]c3c(c2c1)CCN[C@]31C(=O)N(Cc2cn(Cc3ccccc3)nn2)c2ccccc21,2
COc1cc(NC(=O)c2cc(C)on2)cc(C(=O)Nc2cccc(C(F)(F)F)c2)c1,-1
O=C(Nc1ccc(Br)cc1)O[C@@H]1CC[C@@]23CCCN2C(=O)CCC[C@H]3C1,1
O=C(NCc1csc2ccccc12)Nc1cc(Cl)cc(Cl)c1,1
COc1ccc2oc(=O)c(C(=O)Nc3ccccc3O)cc2c1,-3
CCOC(=O)C(Cc1ccccc1)NC(=O)CNC(=O)CNC(=O)OCc1ccccc1 (stereo not given),3
C[C@@H]1CCCN1c1cccc2c1S(=O)(=O)N1CC[C@H](C1)O2,-1
Cc1ccn2cc(-c3ccc(Br)cc3)nc2c1,-3
Cc1ccc(OCCOc2ccc(Cl)cc2Cl)c(Br)n1,2
c1ccc(CNC23CC4CC(CC(C4)C2)C3)nc1,-1
COc1cc(C2NC(=O)NC(C)=C2C(=O)OCC2CCCCC2)cc(Cl)c1O (stereo not given),0
COc1cc(O)c(C(CC(=O)N2CCCC(C)C2)c2ccccc2)c(OC)c1 (stereo not given),-1
C/C=C\C=C/C(=O)Nc1cccc(C2=NOC3(C2)C[C@H](C(N)=O)N(C(=O)c2ccc(OC)cc2)C3)c1 (stereo not given in full),16*
SMILES,TTR transcr act
O=C(Nc1ccccc1N1CCN(C(=O)c2ccc(Cl)cc2)CC1)c1ccc2c(c1)OCO2,10*
O=C(/C=C/c1ccc(-c2ccccc2)cc1)NC1=NCCS1,3
COc1ccc(CCNC(=O)c2cnn(-c3ccccc3)c2N)cc1OC,0
CC(=O)O[C@H]1C=C[C@@H](NC(=O)OC(C)(C)C)C1,2
CCC[C@H]1[C@@H](NC(=O)c2ccc(Cl)c(C(F)(F)F)c2)CC[C@@]23CCCN2C(=O)CCC[C@@H]13,3
COc1ccc(/C=N/N2CCOCC2)cc1Cn1nc(C)c([N+](=O)[O-])c1C,9
CCC[C@H]1[C@@H](NC(=O)c2cccc(C)c2)CC[C@@]23CCCN2C(=O)CCC[C@@H]13,-1
COc1ccc(NC(=O)CC2SC(N3CCCC3)=NC2=O)cc1Cl (stereo not given),6
COc1cccc(C2CC(=O)Nc3cc(OC)c(OC)c(OC)c32)c1OC (stereo not given),16*
CCN(Cc1cccs1)c1ncnc2ccc(-c3ccc4c(c3)OCO4)cc12,-1
OCCNc1nc2ccccc2nc1NCCO,1
COc1cccc(Cn2ncc3c4sc(S(C)=O)cc4n(C)c3c2=O)c1 (stereo not given),5
